# This is part of a sample that, as a whole, favours compounds with a hit. Of some 83,000 tested, about 20% had one in any assay.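 In brief: 96-well plates, 48 h treatment, single concentration, percent growth endpoint.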 The source made the active and inactive calls. Rule for the calls: active = growth percent below 10; inactive = the rest.
# System: EKVX NSCLC
# Assay: NCI-60 one-dose screen, 48 h (100 = growth as untreated, 0 = no growth, -100 = all killed)
# Conditions: 10 µM unless noted
row,SMILES,growth
1,O=[N+]([O-])c1cccc(-c2nc3sccn3c2-c2ccnc(NCCCNS(=O)(=O)c3ccc(Br)cc3)n2)c1,59.4% (inactive)
2,O=C1Nc2c(ccc(Cl)c2Cl)/C1=C/c1cc(Br)c(O)c(Br)c1,47.3% (inactive)
3,Nc1nc2ccc(-c3nc4ccc5[nH]ncc5c4c4c3CCC4)cc2s1,19.4% (inactive)
4,Cc1cc(Cl)ccc1Nc1nc(C(F)(F)F)ccc1C(=O)N/N=C/c1ccc(F)cc1,16.7% (inactive)
5,COc1ccc(C(=O)COc2ccc(/C=C3\Oc4ccc(Cl)cc4C3=O)cc2)cc1,86.8% (inactive)
6,CC[C@@H](C)OC(=O)c1nn(C(C)=O)c2ccccc12,101% (inactive)
7,CCN(CC)c1ccc(/C=C/C2=[N+](C)c3ccccc3C2(C)C)cc1,0.0796% (active)
8,CC[C@H](Nc1nc(N)nc(C)c1C#N)c1nc2cccc(NCc3ccc(C(=O)NO)cc3)c2c(=O)n1-c1ccccc1,35.6% (inactive)
9,COc1ccc2[nH]c(=O)c(/C=C/C(=O)c3ccc(Nc4nccc(-c5ccc6ccccc6c5)n4)cc3)cc2c1,107% (inactive)
10,OC(c1cccc(C(F)(F)F)c1)c1cnccc1NC1CCCCCC1 (stereo not drawn),57.3% (inactive)
11,CNC(=O)c1cc(Oc2ccc3nc(NC(=O)Nc4ccc(CN5CCOCC5)c(C(F)(F)F)c4)sc3c2)ccn1,25.4% (inactive)
12,CC(C)[C@@H]1CC[C@]2(C(=O)NCCCCN=C(N)N)CC[C@]3(C)[C@H](CC[C@@H]4[C@@]5(C)CCC(=O)C(C)(C)[C@@H]5CC[C@]43C)[C@@H]12,81.5% (inactive)
13,Cc1ccc2c(c1)n([O-])c1cc(Cl)ccc1[n+]2=O,94.6% (inactive)
14,CC(C)(C)n1cc(-c2ccnc(NCCCNS(=O)(=O)c3cccc4ccccc34)c2)c(-c2cccc(O)c2)n1,42.3% (inactive)
15,COc1ccc(-c2cc(=O)[nH]c3c(OC)c4ccccc4c(OC)c23)cc1,26.4% (inactive)

# System: SN12C renal
# Assay: as above
# Conditions: 10 µM unless noted
row,SMILES,growth
1,O=S(=O)(Nc1ccc(F)c(Cl)c1)c1ccc(-c2cnc(C3CC3)o2)cc1,49.9% (inactive)
2,NCCN1CCN(c2nccc(-c3ccc4ccccc4c3)n2)CC1,52.1% (inactive)
3,CCCCNc1ccc2c3c1cccc3c(=O)n1c3ccccc3nc21,90.9% (inactive)
4,O=C1O[C@H]([C@H](O)CO)C(O)=C1O,104% (inactive)
5,CCC(=O)OCc1cccc(OC)c1,99% (inactive)
6,CC#Cc1nc2ccccc2c(=O)[nH]1,35.3% (inactive)
7,COc1cc2c(cc1O)CCc1cc(O)cc(OC)c1-2,89.4% (inactive)
8,CCCCCCCCCCCCS(=O)CC(C)O (stereo not drawn),106% (inactive)
9,COc1ccc(/C=C2\N=C3Sc4cc(Cl)ccc4C(=O)N3C2=O)cc1,96.3% (inactive)
10,O=C1C(Cl)=C(Cl)C(=O)c2c1nc1n2CCCC1,96.5% (inactive)
11,CN1CCN(Cc2ccc(NC(=O)c3cncc(C#Cc4c(N)ncc5ccc(C#N)cc45)c3)cc2C(F)(F)F)CC1,6.26% (active)
12,COc1cc(NC(N)=NCC(C)(C)COc2ccc(C(F)(F)F)cc2)cnc1C#N,66.8% (inactive)
13,CCCCCCCCCCCCCCCC(=O)OCC1OC(n2cnc3c(=S)nc(N)[nH]c32)C(OC(=O)CCCCCCCCCCCCCCC)C1OC(=O)CCCCCCCCCCCCCCC (stereo not drawn),84.2% (inactive)
14,O=[N+]([O-])c1cccc(-c2nc3sccn3c2-c2ccnc(NCCCNS(=O)(=O)c3ccc(Br)cc3)n2)c1,53% (inactive)
15,O=C1Nc2c(ccc(Cl)c2Cl)/C1=C/c1cc(Br)c(O)c(Br)c1,80.2% (inactive)
16,Nc1nc2ccc(-c3nc4ccc5[nH]ncc5c4c4c3CCC4)cc2s1,28.4% (inactive)
17,Cc1cc(Cl)ccc1Nc1nc(C(F)(F)F)ccc1C(=O)N/N=C/c1ccc(F)cc1,8.7% (active)
18,COc1ccc(C(=O)COc2ccc(/C=C3\Oc4ccc(Cl)cc4C3=O)cc2)cc1,103% (inactive)
19,CC[C@@H](C)OC(=O)c1nn(C(C)=O)c2ccccc12,102% (inactive)
20,CCN(CC)c1ccc(/C=C/C2=[N+](C)c3ccccc3C2(C)C)cc1,1.41% (active)
21,CCCCCCCCCCCCCCCC[N+]1(CC)CCCC1,-16.7% (active)
22,COc1cc(OC)c(/C=C/c2cc[n+](C)c3ccccc23)c(OC)c1,10.7% (inactive)
23,CC[C@H](Nc1nc(N)nc(C)c1C#N)c1nc2cccc(NCc3ccc(C(=O)NO)cc3)c2c(=O)n1-c1ccccc1,11.4% (inactive)

# Source: PubChem BioAssay (NCI)
